# Shown are actives, neighbours in structure and some others; about 1.4% of the full set was active somewhere.
# PV pol inh = inhibitors of poliovirus RNA polymerase binding and polymerization; P03300; poliovirus polymerase elongation, fluorescence polarization; active compounds read low; % elongation, % (compound at 16.7 µg/mL); 0.66% of 150,000 active; AID 588519; in the data active = % elongation below about 90%
# Mtb MbtI inh = blocks the Mycobacterium tuberculosis siderophore enzyme MbtI; inhibition, % (no concentration beside the values); 0.89% of 100,000 active; purified MbtI enzyme, fluorescence intensity read-out; P9WFX0; AID 493033; in the data active = inhibition mostly above about 56%, no sharp cut-off; inactive = mostly below about 77%
# AID504770 = E. coli YBA685 growth inhibition, screen for V. cholerae RctB inhibitors. E. coli YBA685 rctB-dependent plasmid, OD600 growth, 3 h; active compounds read low. z-score (test concentration not listed). 0.27% of 130,000 active. AID 504770; in the data active = z-score below about -2, passing the limit was not always enough
# MenB inh = Mtb MenB enzyme inhibition; P9WNP5; MenB enzyme assay, absorbance read-out; inhibition, % (concentration not given with the values); 0.43% of 100,000 active; AID 540299; in the data active = inhibition above about 21%, passing the limit was not always enough
# Target sequence (P9WNP5 whole entry, looked up): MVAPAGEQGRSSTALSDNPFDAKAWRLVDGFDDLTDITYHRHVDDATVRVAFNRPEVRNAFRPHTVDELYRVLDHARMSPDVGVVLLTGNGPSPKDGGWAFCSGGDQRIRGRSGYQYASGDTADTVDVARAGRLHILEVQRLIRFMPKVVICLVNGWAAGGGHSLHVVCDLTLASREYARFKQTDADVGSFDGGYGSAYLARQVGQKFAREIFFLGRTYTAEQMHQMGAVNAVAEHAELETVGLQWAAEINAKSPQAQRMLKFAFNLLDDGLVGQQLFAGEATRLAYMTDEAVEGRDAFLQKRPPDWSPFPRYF
# Hits are given with their value; - = inactive; . = not tested or not shown; ! = not active in a repeat.
SMILES,PV pol inh,Mtb MbtI inh,AID504770,MenB inh
COc1cc(OC)cc(-n2nnc(-c3nc(-c4ccccc4Cl)no3)c2N)c1,-,.,.,.
O=C(CSc1ccccc1Cl)c1ccco1,-,-,-,.
COCCCNC(=O)c1nn(C)c2c1CS(=O)(=O)c1ccccc1-2,-,.,.,.
Cc1ccc(Cl)cc1NC(=O)CN1C(=O)c2ccccc2Sc2ncccc21,-,.,.,.
C1CNCC(CN2CCCC2)C1 (stereo not drawn),-,-,-,46
CCOC(=O)C1=NN(c2ccccc2)C(=O)/C1=C\c1ccc(N(C)C)cc1,-,98.0,-,-
O=C1NC(=O)C(=C/C=C/c2ccccc2)C(=O)N1,-,78,-,-
COc1ccc(OCCSc2nc3ccccc3n2CC(=O)N2CCOCC2)cc1,-,.,.,.
OCCP(c1ccccc1)c1ccccc1,-,-,-,61
Cc1[nH]n(-c2ccc(Br)cc2)c(=O)c1C1=c2ccccc2=NC1=O,-,64,-,-
Cc1nc2ccccc2c(=O)n1-c1ccc(C(=O)NC(C)c2ccccn2)cc1 (stereo not drawn),34,-,-,-
CCOc1ccc(-c2csc(Cn3c(CN4CCN(C)CC4)nc4ccccc4c3=O)n2)cc1,66,85,-,-
OC(CN1CCCN(c2nc(-c3ccccc3)ns2)CC1)C(F)(F)F (stereo not drawn),.,.,-,.
Nc1nc(N)nc(-c2ccccc2)n1,-,-,-,-
CC(C)CNC(=O)c1ccccc1S(=O)(=O)N1CCCCC1,-,94,-,-
Cc1c(Cl)cccc1N1C(=O)CC(Sc2nnnn2-c2ccccc2)C1=O (stereo not drawn),-,98,-,-
Cc1cc(C(=O)O)c2cc(O)ccc2n1,-,.,-,-
O=S1(=O)CCC(n2nnnc2-c2ccccc2)C1 (stereo not drawn),.,.,-2.8,.
O=C(Nc1ccc2c(c1)OCO2)c1cccn(OCc2ccccc2F)c1=O,-,-,-,-
O=C1N=C(c2ccccc2)S/C1=C\c1cccs1,-,100,-,-
O=C1COc2ccc(-c3cc(-c4ccccc4)c4c(n3)-c3ccccc3OC4)cc2N1,-,.,.,.
COC(=O)Nc1scc2c1c(=O)oc1ccccc12,-,70.9,-,-
S=c1[nH]nc2ccccn12,-,92!,-,-
CCn1nc(N)c2c(O)[nH]c(=O)cc21,40,-,-,-
NNC(=O)c1cccc(S(=O)(=O)Nc2ccccc2Cl)c1,-,-,-,-
SMILES,PV pol inh,Mtb MbtI inh,AID504770,MenB inh
O=C(Nc1cccnc1Sc1nc2cccnc2s1)c1ccc(F)cc1,.,.,-,.
NC(=O)CCSc1n[nH]c(=S)s1,-,-,-,-
CC(C)C(NC(=O)c1ccccc1)C(=O)O (stereo not drawn),-,-,-,-
CC1CN(C(=O)N2CCC(C(=O)NCCCc3ccccc3)CC2)c2cc(Cl)ccc2O1 (stereo not drawn),-,.,.,.
CN(CC(=O)NCc1cccs1)S(=O)(=O)c1ccc2c(c1)n(C)c(=O)c(=O)n2C,.,.,-,.
CCOC(=O)c1sc(NC(=O)c2ccccc2)c(SC#N)c1C,.,.,-,.
NC(=O)CSc1nc2ccccc2s1,-,82,-,-
COc1ccc(CNc2nccs2)cc1OC,-,-,-,29
CCSc1ccc(SC#N)s1,-,-,-5.2,-
O=Nc1ccc(NNC(=O)c2ccccc2O)cc1,-,-,-2.9,-
COc1ccc(NCC(=O)N/N=C/C2=CCC3CC2C3(C)C)cc1 (stereo not drawn),-,-,-,-
Cn1c(=O)c2c(-c3ccc(Cl)cc3)n(CCc3ccccc3)cc2n(C)c1=O,-,.,.,.
Cc1ccc(C(=O)CSC2=NCCCCC2)cc1,-,-,-,33
COc1cccc(/C=N/N2C(=O)CSC2=S)c1O,85,-,-,-
O=c1[nH]c(=O)n(S(=O)(=O)c2ccc(F)cc2)cc1F,-,-,-,-
C=CCN1C(=O)/C(=C\c2ccc(OC(=O)c3ccco3)c(OC)c2)SC1=S,-,-,-,-
Cc1cc2c(cc1C)C(Nc1ccccc1)=NC(C)(C)C2,-,-,-,-
O=c1[nH]c(SCc2ccccc2)nc2ccccc12,.,-,-,.
O=C(Nc1ccccc1)c1nnn(Cc2ccccc2)c1NC(=O)C(F)(F)F,89.0,.,-,-
CCCc1c(NC(=O)Nc2ccc(Cl)cc2Cl)cnn1-c1ccccc1,-,-,-,-
O=C(O)CON=C1C2CC3CC(C2)CC1C3,78.0,-,-,-
CC1CC(OCC(O)CN2CCN(c3cccc(Cl)c3)CC2)CC(C)(C)C1 (stereo not drawn),.,.,-,.
CSC1=C(C#N)C(=O)NC(c2ccc(Cl)cc2)S1 (stereo not drawn),88,-,-,-
N#Cc1c(N)c(C#N)c(-c2ccccc2)c2c1CCCC2,-,.,-,-
Cc1ccc(-c2nc3c(c(SCC(=O)N4CCCCC4)n2)Cc2cc(C)ccc2O3)cc1,-,.,.,.
SMILES,PV pol inh,Mtb MbtI inh,AID504770,MenB inh
Nc1nc(SC#CC(F)(F)F)ns1,85.0,-,-4.95,-
C=CCN(C(=O)CSc1nnc(CC)n2c1cc1oc(C)cc12)c1ccccc1,-,-,-,45.4
O=S1(=O)CCN(Cc2cccc(C(F)(F)F)c2)CC1,.,.,-2.7,.
CCC(C)N=Cc1c(O)n(-c2ccccc2)c(=O)[nH]c1=O (stereo not drawn),-,102,-,-
COC(=O)c1c(NC(=O)CCCOc2cccc(C)c2)sc2c1C(C(=O)OC)CC2 (stereo not drawn),81.0,.,.,.
N#Cc1ccc(-n2cnc3ccccc3c2=O)cc1C#N,-,-,-,-
O=C(c1ccccc1)c1ccc(C(=O)c2ccccc2)cc1,82.0,.,-,-
CCCCNC(=O)CN1CCN(Cc2cccc(OCC)c2OC)CC1,88,-,-,-
CN(C)CCN(C(=O)c1ccco1)c1nc2cc3c(cc2s1)OCO3,-,-,-,-
CN(C)CCCN1C(=O)C(=O)/C(=C(/O)c2ccc3c(c2)OCO3)C1c1cccnc1 (stereo not drawn),-,-,-,-
OCC(O)C(O)C(O)C(O)c1nc2ccccc2[nH]1 (stereo not drawn),62.0,-,-,-
CN1N=C(c2ccccc2)CC1=O,-,-,-,-
COc1ccc(-n2ccnc2SCC(=O)Nc2ccc(F)cc2F)cc1,-,.,.,.
COc1ccc(C(=O)NC2CCN(Cc3c(F)cccc3Cl)CC2)cc1OC,.,.,-,.
CNC(=O)c1ccccc1-c1nc(-c2ccccc2OC)no1,-,-,-,-
CCOC(=O)Cn1nc(C)c(NC(=O)COc2ccc(OC)cc2)c1C,-,.,.,.
Cn1nc(C(=O)N2CCCCC2)c2c1-c1ccccc1SC2,-,87,-,-
Cc1cccc(C)c1Nc1nc2ccccc2nc1NS(=O)(=O)c1ccccc1,-,.,.,.
COc1ccc2[nH]cc(NC(=O)N3CCN(C)CC3)c(=O)c2c1,-,-,-,-
COC(=O)c1c(NC(=O)CCCOc2ccc(C(C)(C)C)cc2)sc2c1C(C(=O)OC)CC2 (stereo not drawn),62.0,.,.,.
CCOC(=O)c1ccc2nc(C(F)(F)F)nc(N3CCOCC3)c2c1,-,-,-,-
O=C(CCC(=O)c1ccccc1)Nc1cccnc1,-,-,-,-
Cc1csc(CC(N)=S)n1,-,98.2,-,-
Cc1ccc(CNS(=O)(=O)c2ccc3c(c2)CC(C)N3C(=O)C2CCC2)cc1 (stereo not drawn),-,.,.,.
Nc1ncc(N=Nc2cc(C(=O)O)cc(C(=O)O)c2)s1,82,-,-,-
CC(=O)O[C@H]1C(=O)[C@@]2(C)C([C@H](OC(=O)c3ccccc3)[C@]3(O)C[C@H](O)C(C)=C1C3(C)C)[C@]1(OC(C)=O)CO[C@@H]1C[C@@H]2O (stereo partly drawn),-,-,-,-

# Source: PubChem BioAssay (ICCB-Longwood Screening Facility, Harvard Medical School)
